Test results reported in PubChem BioAssay AID1159580 (chemical genetic matrix, 2015).
“And” between values parts separate entries of the source, which are not always exact repeats. Identical values can stand only once. Screen size: about 5,500 compounds; about 2,000 (36%) were called active. Another 18% or so got no clear call; they are omitted. Cut-off read from the data, not from the text of the source: active = normalized growth mostly below about 0.91 (no sharp cut-off); inconclusive = no clear call, values can overlap the other calls; inactive = mostly above about 0.92. This is one part of the list.

Test: chemical genetic growth profiling, strain panel (AID 1159580);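 note: tested at 20 µM; growth read once vehicle control cultures reached saturation at 30 °C; 1 = growth at the plate median or of vehicle wells; lower values mean less growth of the strain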
Details: S. cerevisiae deletion strains, growth OD

Measured: normalized growth

CC(C)=CCc1c(O)cc2occ(-c3ccc4c(c3)OCO4)c(=O)c2c1O
0.984 (inactive) and 0.838 (active): locus YJL095W, strain BCK1, stronger effect = lower value
1.01 (inactive) and 0.843 (active): locus YHR030C, strain SLT2, stronger effect = lower value
inactive: locus YAL013W, strain DEP1, stronger effect = lower value 1.01 | locus YAL021C, strain ccr4, stronger effect = lower value 1.05 | locus YAL030W, strain snc1, stronger effect = lower value 0.996 | locus YBR021W, strain FUR4, stronger effect = lower value 0.991 | locus YBR171W, strain sec66, stronger effect = lower value 0.981 | locus YBR229C, strain ROT2, stronger effect = lower value 1.02 | locus YBR231C, strain swc5, stronger effect = lower value 0.929 | locus YBR279W, strain paf1, stronger effect = lower value 0.993 | locus YCL011C, strain gbp2, stronger effect = lower value 0.909 | locus YCL029C, strain bik1, stronger effect = lower value 1.03 | locus YCR088W, strain abp1, stronger effect = lower value 0.998 | locus YDL005C, strain med2, stronger effect = lower value 0.993 | locus YDL035C, strain GPR1, stronger effect = lower value 1.01 | locus YDL040C, strain nat1, stronger effect = lower value 1 | locus YDL074C, strain BRE1, stronger effect = lower value 1.03 | locus YDL101C, strain DUN1, stronger effect = lower value 1.01 | locus YDL134C, strain PPH21, stronger effect = lower value 1.01 | locus YDL185W, strain tfp1, stronger effect = lower value 1.03 | locus YDL192W, strain arf1, stronger effect = lower value 1.03 | locus YDR001C, strain nth1, stronger effect = lower value 1.01 | locus YDR069C, strain doa4, stronger effect = lower value 0.957 | locus YDR101C, strain arx1, stronger effect = lower value 1.01 | locus YDR137W, strain rgp1, stronger effect = lower value 0.897 | locus YDR150W, strain NUM1, stronger effect = lower value 1 | locus YDR159W, strain sac3, stronger effect = lower value 0.888 | locus YDR162C, strain NBP2, stronger effect = lower value 1.01 | locus YDR195W, strain ref2 0.937 | locus YDR318W, strain mcm21, stronger effect = lower value 1.02 | locus YDR334W, strain swr1, stronger effect = lower value 0.967 | locus YDR388W, stronger effect = lower value 1.02 | locus YDR502C, strain sam2, stronger effect = lower value 1.01 | locus YEL003W, strain gim4, stronger effect = lower value 0.932 | locus YEL037C, strain rad23, stronger effect = lower value 0.994 | locus YEL061C, strain CIN8 (second series), stronger effect = lower value 0.997 | locus YEL061C, strain CIN8, stronger effect = lower value 1.01 | locus YER016W, strain bim1, stronger effect = lower value 0.997 | locus YER110C, stronger effect = lower value 1.05 | locus YER111C, strain swi4, stronger effect = lower value 1.02 | locus YER155C, strain BEM2 (second series), stronger effect = lower value 0.911 | locus YER155C, strain BEM2, stronger effect = lower value 1.01 | locus YER167W, strain BCK2, stronger effect = lower value 1.02 | locus YFR010W, strain ubp6, stronger effect = lower value 0.92 | locus YGL078C, strain dbp3, stronger effect = lower value 1.03 | locus YGL086W, strain mad1, stronger effect = lower value 1.05 | locus YGL167C, strain pmr1, stronger effect = lower value 1 | locus YGL173C, strain kem1, stronger effect = lower value 0.921 | locus YGL227W, strain vid30, stronger effect = lower value 0.972 | locus YGL240W, strain doc1, stronger effect = lower value 0.944 | locus YGL248W, strain PDE1, stronger effect = lower value 1.02 | locus YGR078C, strain PAC10, stronger effect = lower value 0.997 | locus YGR135W, strain pre9, stronger effect = lower value 0.993 | locus YGR229C, strain SMI1, stronger effect = lower value 0.983 | locus YGR252W, strain gcn5, stronger effect = lower value 1.03 | locus YHR079C, strain IRE1 (second series), stronger effect = lower value 1.03 | locus YHR094C, strain hxt1, stronger effect = lower value 1.03 | locus YHR129C, strain ARP1, stronger effect = lower value 1.01 | locus YHR200W, strain rpn10, stronger effect = lower value 1.02 | locus YIL066C, strain RNR3, stronger effect = lower value 1.01 | locus YIL073C, strain SPO22, stronger effect = lower value 1.05 | locus YIL125W, strain kgd1, stronger effect = lower value 1.03 | locus YIR030C, strain dcg1, stronger effect = lower value 1.02 | locus YJL092W, strain hpr5, stronger effect = lower value 0.962 | locus YJL095W, strain BCK1 (second series), stronger effect = lower value 0.946 | locus YJL115W, strain asf1, stronger effect = lower value 1.01 | locus YJL129C, strain trk1, stronger effect = lower value 0.923 | locus YJL134W, strain LCB3, stronger effect = lower value 1.01 | locus YJL154C, strain vps35, stronger effect = lower value 1 | locus YJL164C, strain tpk1, stronger effect = lower value 0.943 | locus YJL168C, strain set2, stronger effect = lower value 1.02 | locus YJL187C, strain SWE1 (second series), stronger effect = lower value 1.01 | locus YJL187C, strain SWE1, stronger effect = lower value 1 | locus YJR043C, strain POL32, stronger effect = lower value 0.994
active: locus YAL026C, strain drs2, stronger effect = lower value 0.865 | locus YBL061C, strain skt5, stronger effect = lower value 0.864 | locus YBR009C, strain hhf1, stronger effect = lower value 0.819 | locus YBR023C, strain chs3, stronger effect = lower value 0.855 | locus YCL016C, strain dcc1, stronger effect = lower value 0.872 | locus YCL061C, strain MRC1, stronger effect = lower value 0.909 | locus YCL069W, strain vba3, stronger effect = lower value 0.888 | locus YDR297W, strain sur2, stronger effect = lower value 0.911 | locus YDR335W, strain msn5, stronger effect = lower value 0.917 | locus YDR392W, strain spt3, stronger effect = lower value 0.67 | locus YER015W, strain faa2, stronger effect = lower value 0.876 | locus YGL253W, strain hxk2, stronger effect = lower value 0.814 | locus YHR013C, strain ard1, stronger effect = lower value 1.17 [resistant] | locus YHR027C, strain rpn1, stronger effect = lower value 0.805 | locus YHR079C, strain IRE1, stronger effect = lower value 0.8 | locus YHR142W, strain chs7, stronger effect = lower value 0.74 | locus YJL166W, strain qcr8, stronger effect = lower value 0.862
